From PubChem BioAssay (NCATS) come the findings set out here.

In test [1] the target is Lysosomal acid glucosylceramidase (Homo sapiens) (UniProt P04062). The test is described as follows: Glucocerebrosidase-p2 (AID 348; in the data active means potency below about 10 µM; further: potency means the concentration at half of the fitted maximal effect). Conditions: purified GBA, blue fluorogenic substrate, 40 min. An outline of the steps: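 Normal human glucocerebrosidase (0.2 nM) with blue fluorogenic substrate (80 uM final) in citrate/phosphate pH 5.9 with 10mM sodium taurocholate, 0.01% tween-20; 40 min RT, NaOH/glycine stop; fluorescence Ex 365/Em 440; AC50 from a titration from 0.6 nM upwards.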

Test [2] in a line: AP1 Signaling Pathway (AID 357; active means well fitted curve in either direction with a large enough effect, not every such curve was filed as active;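 further: ME-180 reporter cells stimulated with EGF at its EC50 level; on the % scale 0 is the no-effect control and ±100 the full control effect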). Conditions: ME-180 AP-1-bla reporter, EGF-induced, beta-lactamase ratio, 5 h; at 7.69 µM (top of the series) unless noted. An outline of the steps: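 Beta-lactamase reporter under AP-1 response element, ME-180 background. Stimulus: EC50 EGF. Compound exposure 5 h, 37 °C. Detection: CCF4, 2.5 h RT, 460/530 nm. Values: AC50 from titration.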
Test [3] deals with Cytochrome P450 1A2 (Homo sapiens) (UniProt P05177). The test is described as follows: p450-cyp1a2 (AID 410; calls by dose curve; further: potency means the concentration at half of the fitted maximal effect). The note with it: recombinant CYP1A2, luciferin-ME demethylation, luminescence; series mostly up to 57 µM. An outline of the steps:
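20nM CYP1A2, 100uM Luciferin-ME (=Km), 100mM KPO4; cpd 10 min RT; +NADPH regen, 60 min RT; stop/detect 20 min; luminescence. Normalized to furafylline 57 uM = full inhibition.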

Test [4] can be described thus: NFAT Signaling Pathway (AID 444; active means well fitted curve in either direction with a large enough effect, not every such curve was filed as active;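 further: carbachol stimulus at about its EC50 of 1 µM final; on the % scale 0 is the no-effect control and ±100 the full control effect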). Conditions: Jurkat NFAT-bla M1, carbachol, beta-lactamase ratio, 5 h; at 7.69 µM (top of the series) unless noted. An outline of the steps:
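Jurkat cells carrying an NFAT-driven β-lactamase reporter and co-transfected muscarinic M1 receptor were treated with compound plus carbachol (1 uM final, an EC50 level) for 5 h at 37 °C. CCF4 loading followed for 1 h at RT; 460/530 nm ratio gave %activity.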

The nature of test [5]: Stat Signaling Pathway (AID 446; active means well fitted curve in either direction with a large enough effect, not every such curve was filed as active;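 further: ME-180 cervical cancer cells given 40 pM IL-6 alongside compound; SIE-controlled beta-lactamase reporter measured as 460/530 nm FRET emission ratio; on the % scale 0 is the no-effect control and ±100 the full control effect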). Conditions: ME-180 (cervical carcinoma) SIE beta-lactamase reporter, IL-6 stimulated, 5 h; at 7.69 µM (top of the series) unless noted. Put shortly:
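Normalization used AC90 stimulation (300 pM IL-6) and AC90 inhibition (125 nM pan-JAK inhibitor at 40 pM IL-6). The underlying signal is SIE-driven beta-lactamase in ME-180 cells after 5 h IL-6 exposure with compound.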

In test [6] the target is Glucocorticoid receptor (Homo sapiens) (UniProt P04150). The test is described as follows: GR-GFP Redistribution (AID 450;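 active means compounds whose dose series gives a full or clear partial fitted curve of increased nuclear translocation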; further: potency means the concentration at half of the fitted maximal effect). The note with it: U2OS GR-GFP nuclear translocation, laser cytometry, 2 h.
Test [7] has the same target. Nature of the test: GR-EFC Redistribution (AID 451; calls by dose curve; further: potency means the concentration at half of the fitted maximal effect). Conditions: CHO-K1 GR-EFC translocation, beta-gal luminescence, 2 h. Put shortly: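 CHO-K1 cells stably expressing nuclear-localized β-gal enzyme acceptor and GR fused C-terminally to the enzyme donor fragment; ligand-driven nuclear translocation restores β-gal by complementation. Compounds titrated up to 46 uM final, 2 h at 37 °C; luminescence read.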

For test [8], the target named is Mitogen-activated protein kinase 10 (Mus musculus) (UniProt Q61831). The test is described as follows: JNK3 AlphaScreen Assay (AID 530; active means well fitted curve in either direction with a large enough effect, not every such curve was filed as active;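 further: kinase came from lysate of stimulated human HepG2 cells; signal reports phosphorylation of biotinylated GST-cJun 1-79 at Ser73 with 10 µM ATP; on the % scale 0 is the no-effect control and ±100 the full control effect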). Conditions: JNK3 lysate, c-Jun phosphorylation; series mostly up to 57.1 µM. An outline of the steps:
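Biotinylated GST-cJun(1-79) served as substrate for JNK3 in HepG2 lysates stimulated with IL-1beta and TNF-alpha. ATP was 10 uM final, pH 7.6. Ser73 phosphorylation was quantified by AlphaScreen (680 nm excitation).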

Test [9] has as its target Cytochrome P450 3A4 (Homo sapiens) (UniProt P08684). The test is described as follows: qHTS Assay for Activators of Cytochrome P450 3A4 (AID 885). Further: nearly all actives have a fitted effect of over 65% in size. The note with it: recombinant CYP3A4, Luciferin-PPXE luminescence, 60 min; series mostly up to 57.1 µM. An outline of the steps:
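Human CYP3A4 dealkylates Luciferin-PPXE to luciferin, which luciferase detection converts to light. Substrate was at its KM (25uM), buffer 200mM KPO4, reaction 60 min at RT.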

In test [10] the target is Cytochrome P450 2D6 (Homo sapiens) (UniProt P10635). The test is described as follows: qHTS Assay for Inhibitors and Substrates of Cytochrome P450 2D6 (AID 891). Further: potency means the concentration at half of the fitted maximal effect; nearly all actives have a fitted effect of over 60% in size. Conditions: recombinant CYP2D6, luciferin-ME EGE luminescence; series mostly up to 57.1 µM. Put shortly: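 Luminescent read-out of luciferin formed by 5 nM human CYP2D6 demethylating 30 uM Luciferin-ME EGE (Km level) over 60 min at room temperature after NADPH regeneration addition. Data normalized to full inhibition by 1.43 uM quinidine.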
Background: Quantitative high-throughput screening tests each substance at several concentrations.

The target in test [11] is Dual specificity protein kinase CLK4 (Homo sapiens) (UniProt Q9HAZ1). Nature of the test: qHTS Assay for Inhibitors of CDC-like Kinase 4 (Kinase-Glo Assay) (AID 1770). Further: on the % scale 0 is the no-effect control and ±100 the full control effect; nearly all actives have a fitted effect of over 65% in size. The note with it: recombinant Clk4, Kinase-Glo ATP depletion luminescence; series mostly up to 66.7 µM. An outline of the steps: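 Luminescent ATP-depletion read-out (Kinase-Glo) after 4.5 h room-temperature reaction of Clk4 (25 nM final) with RS peptide (100 uM) and ATP (1 uM), pH 7.5 Tris buffer with MgCl2 and DTT.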

For test [12] the target is unchanged. The test is described as follows: qHTS Assay for Inhibitors of CDC-like Kinase 4 (ADP-Glo Assay) (AID 1771). Further: on the % scale 0 is the no-effect control and ±100 the full control effect; nearly all actives have a fitted effect of over 70% in size. The note with it: recombinant CLK4, ADP-Glo luminescence; series mostly up to 80 µM. Put shortly: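 25 nM Clk4, 100 uM RS peptide, 1 uM ATP (final); 2 mM MgCl2, 0.5 mM EGTA, 2.5 mM DTT, 0.01% Triton X-100; 1 hr RT. ADP-Glo readout: ATP depletion 45 min, conversion/luciferase 30 min, luminescence.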

The target is the same in test [13]. Nature of the test: qHTS Assay for Inhibitors of CDC-like Kinase 4 (ADP-FP Assay) (AID 1795).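 Further: recombinant human CLK4 phosphorylating RS repeat peptide at 1 µM ATP; on the % scale 0 is the no-effect control and ±100 the full control effect; nearly all actives have a fitted effect of over 60% in size.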 Conditions: Transcreener ADP fluorescence polarization; series mostly up to 50 µM. Put shortly:
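Kinase activity was measured as ADP production using Transcreener orange tracer (4 nM) and ADP antibody (1 ug/mL) fluorescence polarization, with ADP calculated from a calibration curve. The 1 h reaction contained 6.25 nM Clk4, 1 uM ATP and 100 uM RS peptide at pH 7.5 with Mg2+.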

The target in test [14] is Ubiquitin carboxyl-terminal hydrolase 1 (Homo sapiens) (UniProt O94782). The test is described as follows: Inhibitors of USP1/UAF1: Pilot qHTS (AID 504865).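 Further: rhodamine fluorescence freed from ubiquitin-rhodamine substrate followed over time; top concentration of the series differs between compounds; on the % scale 0 is the no-effect control and ±100 the full control effect; nearly all actives have a fitted effect of over 35% in size.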 The note with it: purified USP1/UAF1, Ub-rhodamine cleavage fluorescence; series mostly up to 54.9 µM. Put shortly: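 Deubiquitinase activity followed as kinetic rhodamine fluorescence release from 150 nM Ub-Rho. 1 nM USP1/UAF1 with compound, after 15 min room-temperature preincubation, in HEPES pH 7.8 buffer containing TCEP, EDTA, BSA and Tween-20.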

A short description of test [15]: Primary qHTS for small molecule stabilizers of the endoplasmic reticulum resident proteome: Secreted ER Calcium Modulated Protein (SERCaMP) assay (AID 1508630). Further: on the % scale 0 is the no-effect control and ±100 the full control effect. The note with it: SH-SY5Y GLuc-SERCaMP (Gaussia luciferase released on ER calcium loss) secretion, thapsigargin, luminescence; series mostly up to 38.4 µM. An outline of the steps: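 The SH-SY5Y reporter protocol was run at 3 concentrations up to 38.3 uM (primary) or 11 concentrations (follow-up): 16 h compound, 100 nM thapsigargin for 4 h, then extracellular luciferase luminescence.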

In test [16] the target is 3',5'-cyclic-AMP phosphodiesterase 4B (Homo sapiens) (UniProt Q07343). The test is described as follows: qHTS Assay for Inhibitors of PDE-IV (AID 607; active means well fitted activation curve with a large enough effect in the main read-out, with a control signal flat, not every such curve was filed as active; further: % of control where 0% means no effect). Conditions: HEK293 ACTOne CNG channel cells, membrane potential fluorescence; series mostly up to 22.9 µM. An outline of the steps: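 HEK293 ACTOne cells with CNG channel (1000/well), endogenous PDE4; membrane potential dye, compounds up to 22.9 uM final. Fluorescence Ex 535/Em 590; RO 20-1724 (100 uM final) as reference.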

The target of test [17] is Cytochrome P450 3A4 (Homo sapiens) (UniProt P08684). The test is described as follows: qHTS Assay for Inhibitors and Substrates of Cytochrome P450 3A4 (AID 884). Further: potency means the concentration at half of the fitted maximal effect; nearly all actives have a fitted effect of over 50% in size. Conditions: recombinant CYP3A4, Luciferin-PPXE luminescence; series mostly up to 57.1 µM. An outline of the steps: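 Luminescent readout of luciferin produced by CYP3A4 (20 nM) dealkylation of Luciferin-PPXE, 25 uM (its KM). NADPH-driven reaction ran 60 min at RT after 10 min compound preincubation; data scaled to 57 uM ketoconazole as 100% inhibition.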

For test [18], the target named is Cytochrome P450 2C19 (Homo sapiens) (UniProt P33261). Nature of the test: qHTS Assay for Inhibitors and Substrates of Cytochrome P450 2C19 (AID 899). Further: potency means the concentration at half of the fitted maximal effect; nearly all actives have a fitted effect of over 60% in size. Conditions: recombinant CYP2C19, luciferin-H EGE luminescence; series mostly up to 57.1 µM. Put shortly: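 In 50mM KPO4, the reaction held 5nM enzyme and KM-level (10uM) Luciferin-H EGE; it ran 60 min at 37C after NADPH regeneration and a 10 min compound preincubation. Luminescence values were scaled to 57uM ketoconazole as complete inhibition.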

Values without a mark were called inactive. Results filed as inconclusive are left out. Calls of active or inactive are those of the source. Unless noted, the call rests on the fitted dose curve; in most records, active means well fitted curve in the direction sought with a large enough effect; inconclusive means small, poorly fitted or top-dose-only effect, or another doubt; inactive means no such curve, though single readings can be large; an effect the other way counts as inactive or inconclusive.

Sequence of Cytochrome P450 3A4 (Homo sapiens) (P08684 whole entry, looked up): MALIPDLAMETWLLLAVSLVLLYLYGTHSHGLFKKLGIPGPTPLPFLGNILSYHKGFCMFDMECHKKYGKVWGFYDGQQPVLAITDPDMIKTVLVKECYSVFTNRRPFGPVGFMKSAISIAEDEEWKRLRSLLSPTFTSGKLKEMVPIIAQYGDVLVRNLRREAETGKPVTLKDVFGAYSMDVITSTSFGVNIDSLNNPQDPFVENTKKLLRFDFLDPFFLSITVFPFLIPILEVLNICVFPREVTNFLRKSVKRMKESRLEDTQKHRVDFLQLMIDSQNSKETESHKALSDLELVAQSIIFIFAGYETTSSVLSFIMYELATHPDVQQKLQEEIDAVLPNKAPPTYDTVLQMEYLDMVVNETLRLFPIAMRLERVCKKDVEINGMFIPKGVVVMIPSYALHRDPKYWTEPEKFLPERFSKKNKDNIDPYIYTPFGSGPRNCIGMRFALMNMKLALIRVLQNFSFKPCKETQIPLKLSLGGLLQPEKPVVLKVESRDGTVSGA
Sequence of Cytochrome P450 1A2 (Homo sapiens) (P05177 whole entry, looked up): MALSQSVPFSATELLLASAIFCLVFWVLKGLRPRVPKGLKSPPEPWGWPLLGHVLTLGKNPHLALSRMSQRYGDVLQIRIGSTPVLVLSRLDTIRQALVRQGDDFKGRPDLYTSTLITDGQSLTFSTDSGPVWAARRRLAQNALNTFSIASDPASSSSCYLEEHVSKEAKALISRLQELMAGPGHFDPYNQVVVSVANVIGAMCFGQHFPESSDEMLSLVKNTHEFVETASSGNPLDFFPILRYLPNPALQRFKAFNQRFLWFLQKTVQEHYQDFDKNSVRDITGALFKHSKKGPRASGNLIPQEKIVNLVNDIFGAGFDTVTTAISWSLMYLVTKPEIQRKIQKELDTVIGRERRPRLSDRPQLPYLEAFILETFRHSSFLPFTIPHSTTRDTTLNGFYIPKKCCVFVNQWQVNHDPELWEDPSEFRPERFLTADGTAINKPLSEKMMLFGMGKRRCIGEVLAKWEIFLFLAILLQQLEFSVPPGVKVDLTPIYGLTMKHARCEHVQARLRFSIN
Sequence of Cytochrome P450 2C19 (Homo sapiens) (P33261 whole entry, looked up): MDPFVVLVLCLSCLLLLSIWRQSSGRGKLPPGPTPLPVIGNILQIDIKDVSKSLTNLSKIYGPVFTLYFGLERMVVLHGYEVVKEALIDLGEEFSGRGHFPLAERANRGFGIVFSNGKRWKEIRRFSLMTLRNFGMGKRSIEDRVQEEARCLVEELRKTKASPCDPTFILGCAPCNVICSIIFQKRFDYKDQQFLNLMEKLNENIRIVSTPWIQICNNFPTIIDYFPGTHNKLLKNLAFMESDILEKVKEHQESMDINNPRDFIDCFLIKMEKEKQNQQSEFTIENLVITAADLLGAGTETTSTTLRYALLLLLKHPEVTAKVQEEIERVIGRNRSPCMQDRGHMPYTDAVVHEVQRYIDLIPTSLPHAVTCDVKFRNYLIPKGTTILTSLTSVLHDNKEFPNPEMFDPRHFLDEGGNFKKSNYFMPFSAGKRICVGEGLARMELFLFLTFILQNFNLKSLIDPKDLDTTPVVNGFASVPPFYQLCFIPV
Sequence of Ubiquitin carboxyl-terminal hydrolase 1 (Homo sapiens) (O94782 whole entry, looked up): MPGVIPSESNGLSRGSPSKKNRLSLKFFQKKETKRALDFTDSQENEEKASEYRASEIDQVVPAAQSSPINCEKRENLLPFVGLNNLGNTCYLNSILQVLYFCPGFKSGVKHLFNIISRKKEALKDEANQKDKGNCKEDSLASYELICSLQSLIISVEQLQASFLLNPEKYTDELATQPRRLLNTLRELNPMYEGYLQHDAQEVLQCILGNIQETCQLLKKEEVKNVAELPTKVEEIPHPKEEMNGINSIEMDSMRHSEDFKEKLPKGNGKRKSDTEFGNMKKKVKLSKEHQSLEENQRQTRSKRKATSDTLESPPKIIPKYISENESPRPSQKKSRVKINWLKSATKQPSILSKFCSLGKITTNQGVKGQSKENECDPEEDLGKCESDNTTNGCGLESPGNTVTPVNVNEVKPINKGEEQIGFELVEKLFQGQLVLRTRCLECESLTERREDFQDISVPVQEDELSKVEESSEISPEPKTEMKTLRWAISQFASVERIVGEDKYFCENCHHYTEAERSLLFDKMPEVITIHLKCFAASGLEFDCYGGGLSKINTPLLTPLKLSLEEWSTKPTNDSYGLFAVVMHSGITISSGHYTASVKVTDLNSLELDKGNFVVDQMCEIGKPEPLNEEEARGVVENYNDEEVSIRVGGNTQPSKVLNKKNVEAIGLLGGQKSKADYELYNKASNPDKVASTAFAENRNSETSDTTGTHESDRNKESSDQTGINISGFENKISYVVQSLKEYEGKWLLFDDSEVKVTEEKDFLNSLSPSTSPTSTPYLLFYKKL
Sequence of Dual specificity protein kinase CLK4 (Homo sapiens) (Q9HAZ1 whole entry, looked up): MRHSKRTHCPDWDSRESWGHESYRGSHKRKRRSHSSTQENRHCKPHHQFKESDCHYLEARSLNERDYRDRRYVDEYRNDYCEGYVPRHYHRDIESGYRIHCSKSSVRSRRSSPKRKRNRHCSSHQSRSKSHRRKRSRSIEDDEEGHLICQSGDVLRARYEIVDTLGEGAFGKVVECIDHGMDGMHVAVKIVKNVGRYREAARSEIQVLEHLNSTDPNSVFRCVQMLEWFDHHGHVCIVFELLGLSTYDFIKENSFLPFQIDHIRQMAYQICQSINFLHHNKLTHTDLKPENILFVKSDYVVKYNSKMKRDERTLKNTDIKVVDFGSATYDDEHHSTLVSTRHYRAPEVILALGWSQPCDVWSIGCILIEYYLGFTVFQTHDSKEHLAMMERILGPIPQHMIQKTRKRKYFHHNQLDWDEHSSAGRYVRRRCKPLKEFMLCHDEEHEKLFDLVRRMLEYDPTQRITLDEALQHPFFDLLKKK
Sequence of Glucocorticoid receptor (Homo sapiens) (P04150 whole entry, looked up, the tested form may be a part): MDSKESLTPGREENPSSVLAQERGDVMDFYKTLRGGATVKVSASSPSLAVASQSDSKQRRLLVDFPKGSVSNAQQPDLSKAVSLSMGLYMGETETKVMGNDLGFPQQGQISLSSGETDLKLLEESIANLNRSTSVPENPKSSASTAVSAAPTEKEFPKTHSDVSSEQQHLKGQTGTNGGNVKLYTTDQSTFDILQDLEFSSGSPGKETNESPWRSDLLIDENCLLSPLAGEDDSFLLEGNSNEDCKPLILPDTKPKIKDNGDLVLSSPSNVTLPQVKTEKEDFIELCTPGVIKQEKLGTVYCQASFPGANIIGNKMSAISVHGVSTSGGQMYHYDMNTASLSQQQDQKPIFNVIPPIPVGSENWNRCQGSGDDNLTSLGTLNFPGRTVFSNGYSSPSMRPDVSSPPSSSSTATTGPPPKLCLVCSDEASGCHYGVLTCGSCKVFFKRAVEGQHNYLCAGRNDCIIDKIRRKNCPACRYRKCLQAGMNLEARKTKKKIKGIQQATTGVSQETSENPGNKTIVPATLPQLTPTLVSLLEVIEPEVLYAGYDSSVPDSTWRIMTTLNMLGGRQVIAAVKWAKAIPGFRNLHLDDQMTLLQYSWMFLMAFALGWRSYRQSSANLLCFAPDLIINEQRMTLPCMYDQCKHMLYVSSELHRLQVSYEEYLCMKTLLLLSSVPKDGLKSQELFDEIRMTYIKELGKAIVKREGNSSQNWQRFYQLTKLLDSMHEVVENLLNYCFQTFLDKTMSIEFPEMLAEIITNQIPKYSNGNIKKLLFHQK
Sequence of Lysosomal acid glucosylceramidase (Homo sapiens) (P04062 whole entry, looked up): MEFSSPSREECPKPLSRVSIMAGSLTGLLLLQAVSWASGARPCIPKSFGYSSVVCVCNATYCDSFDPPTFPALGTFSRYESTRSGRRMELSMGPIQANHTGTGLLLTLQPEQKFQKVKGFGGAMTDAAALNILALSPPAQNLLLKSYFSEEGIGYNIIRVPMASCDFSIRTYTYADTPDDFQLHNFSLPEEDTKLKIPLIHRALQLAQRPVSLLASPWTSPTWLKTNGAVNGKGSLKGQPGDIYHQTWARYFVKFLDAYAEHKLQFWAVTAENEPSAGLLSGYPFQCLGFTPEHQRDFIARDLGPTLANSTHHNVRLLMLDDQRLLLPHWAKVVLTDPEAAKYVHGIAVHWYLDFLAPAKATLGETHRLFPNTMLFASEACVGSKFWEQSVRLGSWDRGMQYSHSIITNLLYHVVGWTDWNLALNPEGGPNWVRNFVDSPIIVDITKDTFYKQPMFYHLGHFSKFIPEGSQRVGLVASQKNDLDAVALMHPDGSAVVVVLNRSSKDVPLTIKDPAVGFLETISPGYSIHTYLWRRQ
Sequence of 3',5'-cyclic-AMP phosphodiesterase 4B (Homo sapiens) (Q07343 whole entry, looked up): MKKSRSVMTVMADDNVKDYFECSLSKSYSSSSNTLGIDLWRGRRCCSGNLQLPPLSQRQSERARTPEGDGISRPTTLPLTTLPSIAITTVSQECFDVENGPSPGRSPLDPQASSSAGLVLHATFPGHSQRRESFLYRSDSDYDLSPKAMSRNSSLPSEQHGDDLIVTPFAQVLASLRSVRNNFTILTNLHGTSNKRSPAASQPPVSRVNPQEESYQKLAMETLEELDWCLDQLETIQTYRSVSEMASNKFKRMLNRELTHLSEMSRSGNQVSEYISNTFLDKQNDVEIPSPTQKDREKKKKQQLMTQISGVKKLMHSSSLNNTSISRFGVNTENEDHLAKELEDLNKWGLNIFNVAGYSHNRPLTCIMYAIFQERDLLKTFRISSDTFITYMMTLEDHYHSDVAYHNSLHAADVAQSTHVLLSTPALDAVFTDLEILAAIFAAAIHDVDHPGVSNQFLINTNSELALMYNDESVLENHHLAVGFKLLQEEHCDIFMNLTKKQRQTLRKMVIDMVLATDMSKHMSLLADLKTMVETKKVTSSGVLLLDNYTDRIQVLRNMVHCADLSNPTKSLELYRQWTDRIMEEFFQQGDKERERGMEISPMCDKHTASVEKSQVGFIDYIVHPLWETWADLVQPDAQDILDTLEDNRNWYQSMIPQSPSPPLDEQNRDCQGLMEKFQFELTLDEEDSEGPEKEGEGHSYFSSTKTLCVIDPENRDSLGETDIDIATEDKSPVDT

As to `CCNc1ncc2nc(-c3cn(C)c4ccccc34)c(=O)n(CCC#N)c2n1`, the Potency in test [1] is more than 11.4 µM; in [3], 5.01 µM (active); in [6] it was more than 9.22 µM; in test [7] it was more than 46 µM; in [10], 3.98 µM (active). Also, the activity change, negative = inhibition was -22.2% in [2] and -4.28% in test [4]. Moreover, the activity, negative = inhibition in test [5] is -12.7%. In addition, the Potency result in [8], in test [9], in test [11], in test [12], in test [13] and in test [14] was “inactive” in each case. For the same compound, in test [15], the result was inactive.
As to `COc1ccc(-n2c(=O)c(-c3ccccc3)nc3cncnc32)cc1`, the Potency is more than 11.4 µM in test [1], 3.98 µM (active) in test [3], more than 9.22 µM in test [6] and more than 46 µM in [7]. In addition, the activity change, negative = inhibition in [2] is -26.7%; in test [4] it was 8.64%. In [5], the activity, negative = inhibition was -9.27%. Moreover, the Potency result in test [8], in test [16], in test [9], in test [11], in test [12] and in [13] was “inactive” in each case. Besides, in test [14], the Potency entry is “inactive”. Moreover, the outcome in [15] was inactive.
Take `Cc1ccccc1-c1cncnc1Nc1ccccc1`: the Potency was more than 11.4 µM in test [1]; 15.8 µM (active) in [3]; more than 46 µM in [6]; more than 46 µM in test [7]; 0.631 µM (active) in test [17]; 3.16 µM (active) in test [18]. Also, the activity change, negative = inhibition was -10.9% in [2] and -1.77% in test [4]. In addition, in test [5], the activity, negative = inhibition was 16%. Besides, the Potency result in test [8], in [9], in [11], in test [12], in test [13] and in test [14] was “inactive” each time. Moreover, the outcome in test [15] was inactive.
As for `COc1ccccc1CCn1c(=O)c(CCc2ccccc2)nc2cncnc21`, the Potency in [1] was more than 11.4 µM; in test [3] it was 7.94 µM (active); in test [6] it was more than 9.22 µM; in [7], more than 46 µM; in [18], 3.16 µM (active). Besides, the activity change, negative = inhibition was -16% in test [2] and -21.1% in [4]. For the same compound, in test [5], the activity, negative = inhibition is -8.11%. Besides, the Potency entry in test [8], in [9], in test [11], in [12], in test [13] and in test [14] was “inactive” each time. Moreover, the outcome in test [15] was inactive.
Regarding `O=c1c(-c2cccc(F)c2)nc2cncnc2n1Cc1ccccc1Cl`, the Potency in test [1] is more than 11.4 µM; in [3] it was 3.98 µM (active); in test [6] it was more than 9.22 µM; in test [7], more than 46 µM; in test [18], 0.794 µM (active). Moreover, the activity change, negative = inhibition is -4.26% in test [2] and -7.87% in test [4]. Besides, in [5], the activity, negative = inhibition was 4.32%. For the same compound, the Potency entry in [8], in test [9], in test [11], in test [12], in test [13] and in test [14] was “inactive” in each case. For the same compound, the result in test [15] was inactive.
Consider `CN(C)c1cc(-c2cccc(NS(C)(=O)=O)c2)ncn1`, for which the Potency in test [1] was more than 11.4 µM; in test [3], 1.26 µM (active); in test [6], more than 46 µM; in test [7], more than 46 µM. The activity change, negative = inhibition in test [2] was 3.12%; in test [4], 18.4%. The activity, negative = inhibition in test [5] was 1.39%. For the same compound, the Potency result in test [8], in [9], in [11], in test [12], in [13] and in [14] was “inactive” in each case. For the same compound, in test [15], the result was inactive.
